# Experimental data published in PubChem BioAssay.
# Calls of active or inactive are those of the source.
# Key:
# [1] = test system: Plasmodium falciparum Sir2 (PF13_0152, Sir2A); experiment: Plasmodium falciparum Sir2A binding compounds – biochemical, small-molecule microarray, 635 nm fluorescence, primary screen (AID 1098); settings: fluorescence 635 nm, higher = more signal;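 note: score merges spot fluorescence intensity with its signal-to-noise ratio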
# [2] = probe aDKK1 binding to arrayed compounds – biochemical, biotinylated probe, 635/667 nm fluorescence, primary screen (AID 1099); settings: small-molecule microarray, higher = more signal;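 note: score merges 667nm spot fluorescence with signal to noise across triplicate slides; reference of the scale not given here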
# [3] = probe aCHRDL2 binding to arrayed compounds – biochemical, biotinylated probe, 635/667 nm fluorescence, primary screen (AID 1100); settings: small-molecule microarray, higher = more signal
# [4] = change in splice reporter luminescence, either direction, cell-based, HEK293, spliceosome inhibition project, primary screen (AID 1101); settings: HEK293 splicing luciferase reporter, 24 h, higher = more signal, called active from +8 up or from −8 down;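 note: HEK293 cells carrying a splicing-competent luciferase reporter gene; test concentration not given here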
# [5] = biological target: Fibroblast growth factor 10 (Homo sapiens) (UniProt O15520); experiment: compounds binding fibroblast growth factor 10 – biochemical, small-molecule microarray, 635 nm fluorescence, primary screen (AID 1102); settings: FGF10 binding, fluorescence 635 nm, higher = more signal
# Fibroblast growth factor 10 (Homo sapiens), sequence (O15520 whole entry, looked up): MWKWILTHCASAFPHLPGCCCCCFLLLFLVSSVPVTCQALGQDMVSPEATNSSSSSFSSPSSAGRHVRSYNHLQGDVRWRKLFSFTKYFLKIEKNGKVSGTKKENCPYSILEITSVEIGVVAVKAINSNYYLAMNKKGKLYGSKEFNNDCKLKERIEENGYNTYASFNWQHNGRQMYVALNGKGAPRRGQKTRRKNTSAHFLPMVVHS
# [6] = test system: glycogen synthase kinase-3 (GSK3A per assay name; protocol says GSK3B); experiment: compounds binding glycogen synthase kinase-3 – biochemical, small-molecule microarray, 635 nm fluorescence, GSK3A, primary screen (AID 1103); settings: fluorescence 635 nm, higher = more signal; note: the record names both GSK3A and GSK3B
# [7] = biological target: Epidermal growth factor receptor (Homo sapiens) (UniProt P00533); experiment: compounds binding epidermal growth factor receptor – biochemical, small-molecule microarray, 635 nm fluorescence, primary screen (AID 1104); settings: EGFR binding, higher = more signal;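 note: score merges 667 nm emission intensity with spot signal to noise over triplicate slides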
# Epidermal growth factor receptor (Homo sapiens), sequence (P00533 whole entry, looked up): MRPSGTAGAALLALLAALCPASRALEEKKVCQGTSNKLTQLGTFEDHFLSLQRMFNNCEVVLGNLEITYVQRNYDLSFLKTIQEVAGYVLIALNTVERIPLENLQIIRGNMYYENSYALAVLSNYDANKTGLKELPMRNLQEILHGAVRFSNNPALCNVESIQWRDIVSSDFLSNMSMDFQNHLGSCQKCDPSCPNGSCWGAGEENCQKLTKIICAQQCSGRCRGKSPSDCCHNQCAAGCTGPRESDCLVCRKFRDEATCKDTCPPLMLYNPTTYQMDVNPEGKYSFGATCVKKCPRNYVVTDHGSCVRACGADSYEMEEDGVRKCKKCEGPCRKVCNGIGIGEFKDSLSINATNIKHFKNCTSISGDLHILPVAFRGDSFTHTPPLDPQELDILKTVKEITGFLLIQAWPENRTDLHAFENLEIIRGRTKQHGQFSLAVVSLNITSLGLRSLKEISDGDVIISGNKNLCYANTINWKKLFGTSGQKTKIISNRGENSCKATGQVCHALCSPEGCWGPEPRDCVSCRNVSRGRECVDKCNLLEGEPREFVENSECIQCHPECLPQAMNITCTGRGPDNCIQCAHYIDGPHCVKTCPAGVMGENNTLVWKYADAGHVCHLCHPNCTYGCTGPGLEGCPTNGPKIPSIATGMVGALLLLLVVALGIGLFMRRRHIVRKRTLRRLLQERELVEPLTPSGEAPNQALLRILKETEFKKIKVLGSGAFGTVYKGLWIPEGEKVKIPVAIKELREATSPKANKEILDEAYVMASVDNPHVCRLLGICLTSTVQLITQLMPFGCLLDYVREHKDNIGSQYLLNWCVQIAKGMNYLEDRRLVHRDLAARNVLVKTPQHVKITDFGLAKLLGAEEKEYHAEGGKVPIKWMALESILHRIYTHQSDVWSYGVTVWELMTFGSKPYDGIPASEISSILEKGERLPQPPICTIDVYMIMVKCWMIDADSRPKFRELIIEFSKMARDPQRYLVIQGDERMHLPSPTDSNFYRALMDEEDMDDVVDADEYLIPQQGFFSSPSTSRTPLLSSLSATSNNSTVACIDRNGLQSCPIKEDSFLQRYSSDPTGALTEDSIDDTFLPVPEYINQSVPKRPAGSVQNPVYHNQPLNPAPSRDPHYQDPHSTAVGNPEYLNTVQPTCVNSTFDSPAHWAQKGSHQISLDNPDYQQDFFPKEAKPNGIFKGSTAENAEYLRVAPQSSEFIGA
# [8] = biological target: Follistatin-related protein 3 (Homo sapiens) (UniProt O95633); experiment: compounds binding follistatin-related protein 3 – biochemical, small-molecule microarray, 635 nm fluorescence, primary screen (AID 1105); settings: FSTL3 binding, higher = more signal;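 note: score merges emission near 667 nm and signal to noise per printed spot across three slides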
# Follistatin-related protein 3 (Homo sapiens), sequence (O95633 whole entry, looked up): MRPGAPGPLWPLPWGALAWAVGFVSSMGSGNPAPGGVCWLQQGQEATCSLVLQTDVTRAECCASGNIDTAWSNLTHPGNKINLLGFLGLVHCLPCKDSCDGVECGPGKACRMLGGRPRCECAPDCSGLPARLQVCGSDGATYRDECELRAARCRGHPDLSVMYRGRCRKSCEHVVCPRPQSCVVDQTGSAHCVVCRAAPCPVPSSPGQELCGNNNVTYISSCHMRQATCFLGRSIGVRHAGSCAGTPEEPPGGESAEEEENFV
# [9] = biological target: Dickkopf-related protein 1 (Homo sapiens) (UniProt O94907); experiment: small molecules binding DKK1 protein – biochemical, small-molecule microarray, 635 nm fluorescence scan, primary screen (AID 1106); settings: higher = more signal;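 note: score merges emission near 667 nm with signal to noise over three replicate slides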
# Dickkopf-related protein 1 (Homo sapiens), sequence (O94907 whole entry, looked up): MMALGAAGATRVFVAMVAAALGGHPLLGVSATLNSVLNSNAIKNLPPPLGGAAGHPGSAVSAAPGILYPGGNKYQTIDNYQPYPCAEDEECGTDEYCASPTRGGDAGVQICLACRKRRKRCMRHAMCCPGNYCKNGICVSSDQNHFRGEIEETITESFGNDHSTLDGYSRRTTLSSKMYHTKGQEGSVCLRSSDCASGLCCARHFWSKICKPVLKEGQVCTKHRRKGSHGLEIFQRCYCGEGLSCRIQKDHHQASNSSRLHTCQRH
# [10] = test system: Inhibin beta A chain (activin A); experiment: small molecules binding activin A – biochemical, small-molecule microarray, 635 nm fluorescence scan, primary screen (AID 1107); settings: INHBA, higher = more signal;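 note: mouse activin A protein probed at 4.33 µg/mL on printed slides; score merges bound-protein fluorescence near 667 nm with spot signal-to-noise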
SMILES,composite z-score [1],composite z-score [2],composite z-score [3],z-score [4],composite z-score [5],composite z-score [6],composite z-score [7],composite z-score [8],composite z-score [9],composite z-score [10]
COc1ccc([Si](C)(C)[C@@H]2[C@@H](CC(=O)N(CCO)Cc3ccccc3)O[C@]3(C(=O)N(Cc4cccc(N5CCOC5=O)c4)c4ccccc43)[C@H]2C)cc1,1.07,-0.178,-0.29,-0.244 (inactive),0.386,0.688,0.41,0.468,0.291,0.523
COCCOC(=O)N1C(=O)[C@@]2(c3cc(C#CCCO)ccc31)[C@H](c1ccccc1OCCO)N1[C@H](c3ccccc3)[C@H](c3ccccc3)OC(=O)[C@H]1[C@@H]2C(=O)Nc1nc2ccccc2s1,1.5,0.95,0.856,-0.713 (inactive),0.689,1.2,0.397,0.966,0.635,0.46
C=C(C)c1cc2c(c(CCCCCC)n1)[Si](C(C)C)(C(C)C)OC2,-0.491,-0.304,0.149,-0.392 (inactive),-1.04,-1.18,-1.01,-1.24,-1.31,0.138
[N-]=[N+]=Nc1ccccc1[C@H]1OC(c2ccc(OCCCO)cc2)=N[C@@]1(Cc1ccccc1)C(=O)N1CCCCC1,0.813,1.04,1.13,1.35 (inactive),1.45,0.99,0.422,1.11,1.18,1.03
CN1C(=O)C2C=CC(C(O)C#Cc3ccccc3)N(Nc3ccccc3)C2C1=O (stereo not given),1.58,0.932,0.891,1.24 (inactive),1.33,1.31,0.56,1.42,-0.184,0.926
O=C1O[C@H](c2ccccc2)[C@H](c2ccccc2)N2[C@H]1[C@@H](C(=O)Nc1nc3ccccc3s1)[C@]1(C(=O)Nc3ccc(C#CCCO)cc31)[C@H]2c1ccc(O)cc1,0.915,0.39,0.673,-0.285 (inactive),0.929,0.88,0.591,0.763,0.198,0.635
COc1ccc([Si](C)(C)[C@@H]2[C@@H](CC(=O)N(CCO)Cc3ccccc3)O[C@]3(C(=O)N(Cc4cccc(N5C(=O)c6cccc7cccc5c67)c4)c4ccccc43)[C@H]2C)cc1,1.5,-0.277,0.246,-1.11 (inactive),0.0691,-0.727,0.412,1.4,0.816,0.539
O=C1C2C=CC(C(O)c3ccc(Br)cc3)N(Nc3ccccc3F)C2C(=O)N1c1ccccc1 (stereo not given),0.708,0.0952,0.703,-1.93 (inactive),0.118,0.235,-0.309,0.0807,-0.325,0.404
O=C1NC(=O)C2C1C=CC(C(O)c1ccco1)N2Nc1ccccn1 (stereo not given),0.76,-0.0191,0.0668,1.69 (inactive),0.32,0.03,0.217,-0.374,-0.172,1.01
CN(C)CCCNC(=O)[C@@]1(C)c2ccccc2C(=O)N(Cc2ccccc2)[C@H]1c1ccc(CO)cc1,1.71,-0.719,0.683,0.711 (inactive),-0.476,-0.35,-1.48,-0.456,0.0494,1
NC(N)=NCCCn1cc(CNC(=O)[C@@H](N)Cc2ccccc2)nn1,1.23,0.174,0.34,0.292 (inactive),0.697,0.0853,-0.38,1.36,0.0571,0.9
Cc1ccc(S[C@]2(C(=O)O)CC(=O)N(Cc3ccccc3Cl)[C@@H]2c2ccc(CO)cc2I)cc1,0.534,1.47,-0.217,-0.565 (inactive),-0.054,0.202,0.0365,0.653,1.18,0.164
COc1cccc(/C=C/C=O)c1,-0.663,0.24,-0.326,0.85 (inactive),0.393,0.0414,0.417,0.237,0.339,-0.115
O=C1O[C@H](c2ccccc2)[C@H](c2ccccc2)N2[C@H]1[C@@H](C(=O)Nc1nc3ccccc3s1)[C@]1(C(=O)Nc3ccc(C#CC4(O)CCCCCC4)cc31)[C@H]2c1ccccc1OCCO,1.55,-0.074,-0.353,-0.215 (inactive),1.35,1.33,0.49,1.32,0.452,-0.0311
CC(C)[Si](C#CCCCC#N)(O[C@H](c1ccccc1)c1cn([C@H](CO)Cc2ccccc2)nn1)C(C)C,0.726,-0.151,0.138,-0.401 (inactive),0.61,0.709,0.52,1.36,0.598,0.0469
CC(C)(C)OC(=O)CC[C@@]1(C(=O)NCc2ccccc2)N=C(c2ccc(OCCCO)cc2)O[C@@H]1c1ccccc1N=[N+]=[N-],0.71,1.03,1.29,-1.18 (inactive),1.39,1.18,0.373,1.26,0.0295,0.795
COCCOC(=O)N1C(=O)[C@@]2(c3cc(C#CC4=CCCCC4)ccc31)[C@H](c1ccc(O)cc1)N1[C@H](c3ccccc3)[C@H](c3ccccc3)OC(=O)[C@H]1[C@@H]2C(=O)N1CCN(c2ncccn2)CC1,-0.0148,-0.222,0.649,-0.297 (inactive),-0.769,-0.858,-1.04,-1.85,-1.22,-0.918
